Assay outcomes from PubChem.
Compounds with a hit are over-represented: about 3.2% of the library has one in this group of screens.
MT1-MMP txn act: MT1-MMP promoter transcription activation; 0.16% of 86,000 active; AID 750; HT1080 MT1-MMP promoter luciferase reporter, luminescence, overnight; active compounds read high; activation factor at 10 µM;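 active = activation factor of at least 2 for MT1-MMP transcription at 10 µM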
EphB4 ephrin blk: blocks human EphB4 binding to ephrin-B2. P54760. EphB4 LBD / TNYL-RAW-Alexa532 peptide, fluorescence polarization. inhibition, % at 7 µM. 0.15% of 97,000 active. AID 720;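 active = inhibition above the screen-wide mean inhibition plus 3 SD, cut at about 15% in these data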;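 note: 0% = DMSO wells and 100% = excess unlabeled TNYL-RAW peptide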
ERa SRC1 pot: enhances coactivator binding to human estrogen receptor alpha; coactivator binding (% of control), % at 25.6 µM; 1.3% of 86,000 active; AID 639; P03372; TR-FRET ERalpha-LBD/SRC-Cy5 coactivator binding, 2 h; 100 = basal binding, no effect; in the data active = activity above about 200%;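 note: binding measured in presence of low estradiol as agonist stimulus; 0% = peptide alone without receptor and 100% = receptor with peptide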
Target sequence (P03372 whole entry, looked up, the tested form may be a part): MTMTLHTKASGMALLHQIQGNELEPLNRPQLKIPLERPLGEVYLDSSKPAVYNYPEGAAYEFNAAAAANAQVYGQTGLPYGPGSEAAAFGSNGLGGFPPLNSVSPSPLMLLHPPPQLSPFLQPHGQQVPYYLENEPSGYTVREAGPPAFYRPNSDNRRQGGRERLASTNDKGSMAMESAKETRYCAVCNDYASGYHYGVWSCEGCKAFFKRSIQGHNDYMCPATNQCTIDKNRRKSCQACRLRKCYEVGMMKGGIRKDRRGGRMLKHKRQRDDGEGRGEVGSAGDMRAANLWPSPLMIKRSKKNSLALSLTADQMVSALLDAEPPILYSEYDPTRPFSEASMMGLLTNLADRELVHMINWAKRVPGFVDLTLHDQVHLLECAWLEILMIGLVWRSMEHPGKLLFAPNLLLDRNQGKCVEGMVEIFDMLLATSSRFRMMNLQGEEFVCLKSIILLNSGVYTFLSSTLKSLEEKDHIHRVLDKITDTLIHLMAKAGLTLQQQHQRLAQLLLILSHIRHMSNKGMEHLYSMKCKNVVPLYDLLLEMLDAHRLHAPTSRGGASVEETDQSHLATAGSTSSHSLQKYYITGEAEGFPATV
ERb SRC1 inh: blocks coactivator binding to human estrogen receptor beta | Q92731 | AID 633 | 1.3% of 86,000 active | inhibition, % at 25.6 µM | TR-FRET ER-beta LBD / SRC1-Cy5 peptide binding; receptor agonist-loaded with 1 µM estradiol;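 active = compounds whose percent inhibition of the receptor-coactivator binding signal exceeds about 50% in the single-dose screen, limit read from the data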;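 note: 0% = receptor plus peptide wells without compound and 100% = peptide-only wells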
ERa SRC1 inh: blocks coactivator binding to human estrogen receptor alpha | TR-FRET ER-alpha LBD / SRC-1 peptide, estradiol-bound | inhibition, % at 25.6 µM | 1.7% of 86,000 active | AID 629; in the data active = inhibition above about 50%;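 note: 0% = receptor plus peptide control and 100% = peptide only without receptor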
Candida biofilm: kills Candida albicans biofilms; AID 834; C. albicans biofilm + clotrimazole, Alamar Blue; inhibition, % at 6 µM; 0.14% of 85,000 active;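 active = inhibition above 20%; inactive = inhibition below 20%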;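 note: preformed 24 hr biofilms exposed to compound for 48 hr; 0% = biofilm without compound and 100% = blank killed by clotrimazole plus chlorhexidine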
* = called active by the depositor; . = no result given; [ ] = dose if it differs, or a comment.

SMILES	MT1-MMP txn act	EphB4 ephrin blk	ERa SRC1 pot	ERb SRC1 inh	ERa SRC1 inh	Candida biofilm
Cc1ccnc(NC(=O)c2c(O)c3ccccc3n(C)c2=O)c1	0.9	.	345*[fluorescence artefact?]	18	21	7
CNC(=O)C1(CC(C)C)C=CCN1C(=O)c1ccccc1 (stereo not drawn)	1	.	.	.	.	.
CCOC(=O)c1ccc(N2C(=O)c3n[nH]c(C)c3C2c2ccc(OC)c(OC)c2)cc1 (stereo not drawn)	1	4	112	2	1	4
CCOc1ccc2nc(NC(=O)CSc3nc4ccccc4c(=O)n3Cc3ccco3)sc2c1	0.7	7	138	53*[fluorescence artefact?]	17	7
COc1ccc(S(=O)(=O)NCc2ccco2)cc1-c1nnc2c3ccccc3c(C)nn12	1	0	104	-7	-6	1
Cn1c(Cc2ccccc2)nnc1SCC(=O)c1cccs1	1.2	1	91	-7	57*	4
O=C(O)CCCC(=O)N1CCN(c2cccc(Cl)c2)CC1	1.1	-1	331*[fluorescence artefact?]	-1	-10	5
COc1ccc(/C=N/N=C2/NC(=O)C(c3ccccc3)(c3ccccc3)S2)cc1	1	5	96	-30	-1	1
O=C(O)CCn1ccnc1-c1ccccc1	1.1	-1	475*	-1	-10	4
COC(=O)c1ccc(Cl)c(NC(C)=O)c1	1.2	0	.	.	.	.
CN1C(=O)C2(N=c3ccccc3=N2)c2ccccc21	1.2	-4	142	91*[fluorescence artefact?]	-3	2
S=C(Nc1ccc(N2CCOCC2)cc1)Nc1ccc2nc(-c3ccco3)c(-c3ccco3)nc2c1	.	2	14	89*[fluorescence artefact?]	68*[fluorescence artefact?]	0
CCc1c2c(nc3ccc(OC)cc13)OC(C)C2 (stereo not drawn)	1.3	.	.	.	.	.
CC(C)CCOCc1nc2sc3c(c2c(=O)[nH]1)CCC(C)C3 (stereo not drawn)	.	-2	.	.	.	.
O=C(Nc1cccc2ccccc12)c1cn(-c2ccccc2)nc1-c1cccs1	1.1	8	203*[fluorescence artefact?]	-2	10	2
Cc1ccc(NC(=O)Cc2nnc(SCC(=O)c3ccc(Br)cc3)n2C)cc1	.	6	201*[fluorescence artefact?]	19	4	6
O=C(CN1C(=O)NC2(CCCC2)C1=O)NCCC1=CCCCC1	1.1	16*	100	-11	7	4
CCOC(=O)Cn1cnc2sc3c(c2c1=O)CCC3	1.2	3	86	70*	64*[fluorescence artefact?]	6
COc1ccc(Cn2c(C)c(C)c(C#N)c2NC(=O)Nc2ccccc2)cc1	1.2	-8	97	7	8	9
COc1ccc(Br)cc1CNC(=O)CCc1nc(-c2ccc(C)cc2)no1	1.3	7	90	12	10	8
Cc1ccc2cc(CCNS(=O)(=O)c3ccc(F)cc3)c(=O)[nH]c2c1	1	.	216*	-3	3	5
Cc1cc(-c2csc(NC(=O)c3cc4ccccc4o3)n2)c(C)n1C	0.9	-5	.	.	.	.
CNC(=O)[C@H](C)[C@H]1C[C@]1(C)[C@H](NC(=O)OCc1ccccc1)c1ccccc1	1.3	.	.	.	.	.
COC(=O)C1=C(C)OC(N)=C(C#N)C1c1ccsc1 (stereo not drawn)	1.2	0	109	-6	-5	.
COc1ccc(Nc2nc(C)nc3c2nnn3Cc2ccccc2)cc1OC	1.3	-2	109	-7	-5	3
SMILES	MT1-MMP txn act	EphB4 ephrin blk	ERa SRC1 pot	ERb SRC1 inh	ERa SRC1 inh	Candida biofilm
COCCCNC(CC(=O)Nc1ccc(N(C)C)cc1)C(=O)O (stereo not drawn)	1.1	.	.	.	.	.
Cc1noc(C)c1COc1ccc(C(=O)OCC(=O)N2c3ccccc3NC(=O)C2(C)C)cc1	1.3	7	54	68*	73*	-4
COc1ccc(C2(NC(C)=O)CCN(C(=O)c3ccco3)CC2)cc1	1.1	5	108	3	2	5
CN(CCNC(=O)c1cc2c(=O)n(C)c3ccccc3c2n1C)Cc1ccccc1	1	-1	96	-1	16	-2
COc1ccc(N2Cc3cccc(C(=O)NC(C)CCc4ccco4)c3C2=O)cc1 (stereo not drawn)	1.2	-4	98	49	69*[fluorescence artefact?]	-8
COC(=O)c1cc2ccsc2n1CC(=O)Nc1ccc(N(C)C)cc1	0.9	-2	32	28	55*	6
Cc1cc(C(=O)OCn2nnc3ccccc3c2=O)c(C)n1-c1ccccc1	1.4	-9	99	-2	-8	-3
COC(=O)CC1Oc2cc3oc4c5ccccc5oc(=O)c4c3cc2O1 (stereo not drawn)	1.1	.	.	.	.	.
COC(=O)C12CC3CC(C1)CC(n1cnc(Cl)n1)(C3)C2	2.3*	6	102	-2	1	16
Cn1c(N2CCN(C(=O)C34CC5CC(CC(C5)C3)C4)CC2)nc2ccccc21	1.2	.	109	0	-3	6
COc1ccc(NC(=O)c2ccc(Cl)c(S(=O)(=O)N3CCc4ccccc4C3)c2)cn1	1.1	.	125	-1	-5	-3
Cc1cc(NC(=O)CSc2ccc(-c3nc4cc(C)c(C)cc4[nH]3)cn2)no1	1.3	12	243*[fluorescence artefact?]	15	29	-4
Cc1cc(C(=O)CN2C(=O)NC(Cc3c[nH]c4ccccc34)C2=O)c(C)n1C (stereo not drawn)	1.1	-4	96	94*[fluorescence artefact?]	-8	.
CN(C1CCCCC1)S(=O)(=O)c1ccc(C(=O)O)cc1	1.1	6	101	8	6	25*
CN1CC(=O)N(CC(=O)NCc2ccc3c(c2)OCO3)C1=O	.	1	.	.	.	.
COc1ccc2nc(SCC(=O)Nc3ccccc3C)[nH]c2c1	1.3	0	108	-14	-4	5
Cc1nn(-c2ccccc2)c2sc(C(=O)n3cccn3)cc12	1.4	.	100	8	15	6
CC1=CC2(O)OCCN(CCO)C2=CC1=O (stereo not drawn)	.	12	25	86*[fluorescence artefact?]	78*[fluorescence artefact?]	-2
O=C1CC(c2ccc(F)cc2)Cc2nc(NCC3CCCO3)ncc21 (stereo not drawn)	1.2	4	93	-10	60*	9
CC(C)(C)n1nnnc1C(c1cc2cc3c(cc2[nH]c1=O)OCCO3)N1CCSCC1 (stereo not drawn)	1.2	4	85	0	7	9
CCOc1ccccc1Nc1nc2ccccc2n2cnnc12	1.1	.	368*[fluorescence artefact?]	43	25	14
Cc1nc2ncnn2c(N2CCCC(C(=O)Nc3ccc4c(c3)CCC4)C2)c1C (stereo not drawn)	0.9	.	103	-5	-1	-1
